Data from paper PMC5540273 (PLoS ONE, 2017).

Legend:
Settings in all cases: concentration: 1 μM, replicates: in singlicate; n = 1
KIT = test system: KIT
LATS1 = test system: LATS1
LATS2 = test system: LATS2
LCK = test system: LCK
LIMK1 = test system: LIMK1
LIMK2 = test system: LIMK2
LKB1 = test system: T1, LKB1
T1 construct: gene STK11

LOK = test system: T2, LOK
T2 construct: gene STK10

LRRK2 = test system: LRRK2
LTK = test system: LTK
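Also: KINOMEscan kinase panel screen.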

SMILES | %Inh (KIT) | %Inh (LATS1) | %Inh (LATS2) | %Inh (LCK) | %Inh (LIMK1) | %Inh (LIMK2) | %Inh (LKB1) | %Inh (LOK) | %Inh (LRRK2) | %Inh (LTK)
Cc1cc(NCC(c2ccccc2)c2ccccc2)nc(NCc2ccc(C(F)(F)F)cc2)n1 [GW497681] | 6% | 0% | 5% | 0% | 0% | 9% | 12% | 0% | 0% | 0%
Cc1ccc(-c2cc(-c3c[nH]nc3-c3ccccn3)ccn2)cc1 [GW684088] | 23% | 0% | 6% | 7% | 0% | 17% | 12% | 0% | 0% | 0%
Fc1cccc(COc2nnc(-c3ccc4c(c3)CCO4)o2)c1 | 3% | 0% | 0% | 0% | 0% | 0% | 16% | 0% | 4% | 0%
O=C(O)COc1ncnc2cc(-c3ccc4[nH]ncc4c3)sc12 | 21% | 0% | 48% | 0% | 0% | 0% | 0% | 2% | 0% | 97.3%
COc1ccccc1CNC(=O)c1cc(C(=O)c2ccccc2C)c[nH]1 [GSK364507] | 41% | 0% | 0% | 12% | 8% | 5% | 0% | 0% | 0% | 0%
Cc1ccc(NC(=O)Nc2cc(C(C)(C)C)nn2-c2ccccc2)cc1 [GSK1014915] | 98.6% | 31% | 0% | 24% | 5% | 0% | 0% | 60% | 0% | 67%
Cc1cccc(-c2nc(-c3ccc(S(C)(=O)=O)cc3)sc2-c2ccnc(NCCc3ccccc3)c2)c1 | 98.4% | 13% | 0% | 0% | 0% | 4% | 0% | 0% | 0% | 0%
O=c1cc(N2CCOCC2)nc2n(Cc3cccc(Cl)c3Cl)ccn12 [GSK2286295] | 32% | 0% | 13% | 9% | 0% | 0% | 0% | 0% | 31% | 0%
COC(=O)c1c(-c2ccccc2)c2cc(OC)ccc2c(=O)n1Cc1ccccc1 | 93.3% | 31% | 0% | 0% | 0% | 0% | 8% | 9% | 0% | 11%
Nc1nc(-c2nccs2)c(-c2ccnc3ccccc23)s1 [GW693542] | 0% | 22% | 0% | 13% | 6% | 0% | 0% | 0% | 19% | 4%
O=C(Nc1n[nH]c2nc(-c3nccs3)c(Br)cc12)C1CCCC1 [SB-742609] | 7% | 9% | 0% | 9% | 19% | 0% | 0% | 0% | 35% | 0%
COc1ccc(Nc2nccc(-c3cccc(NC(=O)c4cc5cc(F)ccc5[nH]4)c3)n2)cc1 [GSK1229782] | 57% | 5% | 6% | 46% | 0% | 12% | 12% | 0% | 42% | 19%
Cc1cccc(-c2nc(Nc3ccncc3)c3ccccc3n2)n1 [GW855857] | 10% | 3% | 0% | 9% | 12% | 5% | 18% | 37% | 0% | 21%
COc1cc2ncn(-c3cc(OCC4CCCO4)c(C(N)=O)s3)c2cc1OC (stereo not drawn) [GSK204607] | 16% | 0% | 10% | 7% | 0% | 16% | 0% | 96.9% | 0% | 11%
CC(=O)Nc1nc2cnc(Nc3cc(NC(=O)c4cccc(CCC#N)c4)ccc3C)nc2s1 | 99.7% | 21% | 29% | 27% | 0% | 0% | 0% | 0% | 0% | 0%
CCn1c(-c2cccnc2O)nc2cnccc21 [SB-736715] | 0% | 0% | 0% | 0% | 0% | 0% | 27% | 0% | 0% | 0%
Cc1c(O)cccc1Nc1ccnc2ccc(C(F)(F)F)cc12.Cl [GW466413] | 17% | 0% | 0% | 73% | 0% | 0% | 0% | 0% | 58% | 28%
Cc1nnc(-c2ccc3occ(-c4ccc(S(C)=O)cc4)c3c2)[nH]1 (stereo not drawn) | 20% | 19% | 0% | 46% | 0% | 0% | 23% | 98.7% | 0% | 0%
